A short description of test [1]: qHTS assay to identify aromatase inhibitors - cell viability counter screen (AID 743084).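 Further: cells stimulated with testosterone during compound exposure; nearly all actives have a fitted effect of over 55% in size.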 Further: potency means the concentration at half of the fitted maximal effect. For orientation: In qHTS, concentration-response curves come from the screen itself.
For test [2], the target named is Aryl hydrocarbon receptor (Homo sapiens) (UniProt P35869). The experiment in a line: qHTS assay to identify small molecule that activate the aryl hydrocarbon receptor (AhR) signaling pathway (AID 743085).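 Further: HG2L7.5c1 human HepG2 liver cells with stably integrated DRE-driven firefly reporter; series mostly up to about 70 µM; nearly all actives have a fitted effect of over 15% in size.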 An outline of the steps: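 Luminescence (ONE-Glo) from a dioxin-responsive-element luciferase reporter in HG2L7.5c1 HepG2 cells after 24 hr compound exposure at 37C; viability measured by CellTiter-Fluor fluorescence beforehand.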
Chain of Aryl hydrocarbon receptor (Homo sapiens) (P35869 whole entry, looked up): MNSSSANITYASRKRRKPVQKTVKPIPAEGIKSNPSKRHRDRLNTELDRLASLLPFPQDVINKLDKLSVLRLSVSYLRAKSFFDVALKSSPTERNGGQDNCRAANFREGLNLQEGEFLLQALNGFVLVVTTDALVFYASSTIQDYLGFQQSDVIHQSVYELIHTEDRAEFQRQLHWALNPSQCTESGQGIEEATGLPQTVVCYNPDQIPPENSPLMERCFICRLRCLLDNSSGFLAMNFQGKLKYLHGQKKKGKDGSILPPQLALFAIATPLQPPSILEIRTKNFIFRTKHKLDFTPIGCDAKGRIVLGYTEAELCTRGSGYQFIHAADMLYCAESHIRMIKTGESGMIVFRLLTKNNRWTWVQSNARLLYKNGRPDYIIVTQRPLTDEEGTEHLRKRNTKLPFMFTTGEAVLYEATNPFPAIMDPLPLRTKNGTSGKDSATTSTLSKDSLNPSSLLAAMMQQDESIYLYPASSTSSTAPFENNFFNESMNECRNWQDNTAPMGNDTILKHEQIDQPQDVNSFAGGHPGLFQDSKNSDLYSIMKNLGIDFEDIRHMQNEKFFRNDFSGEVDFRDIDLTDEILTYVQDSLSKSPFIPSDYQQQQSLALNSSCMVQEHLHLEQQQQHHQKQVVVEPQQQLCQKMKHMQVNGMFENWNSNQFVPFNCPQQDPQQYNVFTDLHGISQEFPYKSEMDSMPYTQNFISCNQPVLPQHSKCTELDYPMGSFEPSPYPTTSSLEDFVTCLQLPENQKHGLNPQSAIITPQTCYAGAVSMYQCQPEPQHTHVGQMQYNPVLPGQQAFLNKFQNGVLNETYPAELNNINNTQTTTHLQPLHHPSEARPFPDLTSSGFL

Test [3] is described as follows: qHTS assay to identify small molecule that activate the aryl hydrocarbon receptor (AhR) signaling pathway - cell viability counter screen (AID 743086).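 Further: HepG2 liver cells carrying the AhR DRE luciferase reporter; series mostly up to about 70 µM; nearly all actives have a fitted effect of over 45% in size.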 In short, it runs like this:
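Cytotoxicity counter screen: CellTiter-Fluor signal (30 min, 37 C) in 4000 HepG2 cells/well carrying the DRE-luciferase reporter, following 24 h compound exposure at 37 C.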

Test [4] has as its target Peroxisome proliferator-activated receptor gamma (Homo sapiens) (UniProt P37231). Put plainly: qHTS assay to identify small molecule antagonists of the peroxisome proliferator-activated receptor gamma (PPARg) signaling pathway (AID 743191; calls by dose curve; further: series mostly up to about 63 µM; nearly all actives have a fitted effect of over 30% in size). In short, it runs like this: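 Beta-lactamase reporter under UAS control in HEK293H PPARg-bla cells; compound treatment 17 h at 37C. Read-out: fluorescence intensity after 1 h room-temperature incubation with LiveBLAzer B/G FRET substrate.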

A short description of test [5]: qHTS assay to identify small molecule antagonists of the peroxisome proliferator-activated receptor gamma (PPARg) signaling pathway - cell viability counter screen (AID 743194). Further: nearly all actives have a fitted effect of over 55% in size. Further: potency means the concentration at half of the fitted maximal effect. The following applies: Potency: co-treated with 50 nM rosiglitazone. An outline of the steps: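 Viability was measured as CellTiter-Glo luminescence in GeneBLAzer PPARg UAS-bla HEK293H cells. These cells had been exposed 17 h at 37 C to compounds together with rosiglitazone at 50 nM final, with the beta-lactamase readout taken in the same wells.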

A short description of test [6]: qHTS assay for small molecule agonists of the antioxidant response element (ARE) signaling pathway (AID 743202; active means well fitted activation curve with a large enough effect in the signal ratio in the repeat runs, not every such curve was filed as active; the % refers to the signal ratio; further: potency means the concentration at half of the fitted maximal effect). An outline of the steps:
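An ARE-responsive beta-lactamase gene stably integrated in HepG2 cells serves as reporter. After 5 h plating and 16 h compound incubation at 37 C, fluorescence of the B/G FRET substrate was measured.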

Test [7] in a line: qHTS assay for small molecule agonists of the antioxidant response element (ARE) signaling pathway - cell viability counter screen (AID 743203; calls by dose curve; further: nearly all actives have a fitted effect of over 55% in size; further: potency means the concentration at half of the fitted maximal effect). In short, it runs like this:
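ARE-bla HepG2 cells were plated, rested 5 h at 37C/5% CO2, then exposed to compounds in DMSO for 16 h. Viability was read as CellTiter-Glo luminescence after 30 min at room temperature, in the same wells as the ARE screen.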

A short description of test [8]: qHTS assay for small molecule activators of the heat shock response signaling pathway - cell viability counter screen (AID 743209). Further: nearly all actives have a fitted effect of over 50% in size. Further: potency means the concentration at half of the fitted maximal effect. In short, it runs like this:
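HSE-bla HeLa cells plated overnight, then exposed to Tox21 compounds (23 nL in DMSO) for 5 h at 37 C. After the bla reporter read, CellTiter-Glo was added in the same wells and luminescence read after 30 min at room temperature.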

Test [9] can be described thus: qHTS assay for small molecule activators of the heat shock response signaling pathway (AID 743210; active means well fitted activation curve with a large enough effect in the signal ratio in the repeat runs, with a control signal flat, not every such curve was filed as active; the % refers to the signal ratio;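 further: HeLa cells with beta-lactamase reporter driven by heat shock elements; series mostly up to about 63 µM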). An outline of the steps: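 In HSE-bla HeLa cells, 5 h compound incubation (37 C) precedes addition of LiveBLAzer B/G substrate; after 2.5 h at room temperature, fluorescence intensity indicates reporter induction.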
Test [10] in a line: qHTS assay to identify small molecule agonists of the peroxisome proliferator-activated receptor delta (PPARd) signaling pathway - cell viability counter screen (AID 743211). Further: nearly all actives have a fitted effect of over 55% in size. Further: potency means the concentration at half of the fitted maximal effect. In short, it runs like this:
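Viability was measured as CellTiter-Glo luminescence (30 min, room temperature) in the same wells as the beta-lactamase readout. GeneBLAzer PPARd UAS-bla HEK293H cells received compound after 5 h plating and were incubated 17 h at 37 C.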

The target in test [11] is Peroxisome proliferator-activated receptor delta (Homo sapiens) (UniProt Q03181). Put plainly: qHTS assay to identify small molecule agonists of the peroxisome proliferator-activated receptor delta (PPARd) signaling pathway (AID 743212; calls by dose curve). In short, it runs like this: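 HEK293H UAS-bla reporter cells, human PPARd system; compounds delivered in DMSO after 5 h plating, then at 37 C. Beta-lactamase FRET read, 2 h RT substrate step.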
Chain of Peroxisome proliferator-activated receptor delta (Homo sapiens) (Q03181 whole entry, looked up): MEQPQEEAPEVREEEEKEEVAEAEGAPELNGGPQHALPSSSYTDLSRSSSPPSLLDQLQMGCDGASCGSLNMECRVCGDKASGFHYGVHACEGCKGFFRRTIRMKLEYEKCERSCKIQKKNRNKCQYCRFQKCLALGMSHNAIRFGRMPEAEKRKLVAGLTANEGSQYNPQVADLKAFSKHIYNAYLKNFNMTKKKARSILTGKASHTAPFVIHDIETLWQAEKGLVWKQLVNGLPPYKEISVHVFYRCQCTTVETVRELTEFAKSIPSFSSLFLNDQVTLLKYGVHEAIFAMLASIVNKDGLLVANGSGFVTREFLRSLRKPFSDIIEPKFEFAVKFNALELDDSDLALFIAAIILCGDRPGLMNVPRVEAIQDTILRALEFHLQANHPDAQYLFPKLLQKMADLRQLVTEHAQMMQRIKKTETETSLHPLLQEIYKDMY

Test [12] in a line: qHTS assay to identify small molecule antagonists of the peroxisome proliferator-activated receptor delta (PPARd) signaling pathway - cell viability counter screen (AID 743213). Further: nearly all actives have a fitted effect of over 50% in size. Further: potency means the concentration at half of the fitted maximal effect. An outline of the steps:
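HEK293H PPARd UAS-bla cells, 5 h pre-incubation, compound + L165041 300 nM final, 17 h 37 C; B/G FRET substrate 2 h RT; then CellTiter-Glo 30 min RT, luminescence.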

The target of test [13] is Peroxisome proliferator-activated receptor delta (Homo sapiens) (UniProt Q03181). The experiment in a line: qHTS assay to identify small molecule antagonists of the peroxisome proliferator-activated receptor delta (PPARd) signaling pathway (AID 743215; active means well fitted inhibition curve with a large enough effect in the signal ratio in the repeat runs, not every such curve was filed as active; the % refers to the signal ratio;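 further: cells stimulated with agonist L165041 at 300 nM final during compound exposure; series mostly up to about 62 µM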). An outline of the steps: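 PPARd-bla HEK293H cells (UAS-bla reporter) preincubated 5 h, then given compound plus 300 nM final L165041 agonist for 17 h at 37 C. Beta-lactamase activity read by LiveBLAzer B/G FRET substrate fluorescence after 2 h at room temperature.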

The nature of test [14]: qHTS assay to identify small molecule agonists of the farnesoid-X-receptor (FXR) signaling pathway - cell viability counter screen (AID 743218). Further: nearly all actives have a fitted effect of over 45% in size. Further: potency means the concentration at half of the fitted maximal effect. In short, it runs like this:
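FXR-UAS-bla HEK 293T cells exposed to compounds for 16 h at 37C. Cytotoxicity read in the same wells by CellTiter-Glo luminescence after 30 min at room temperature, following the beta-lactamase FRET read.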

A short description of test [15]: qHTS assay to identify small molecule antagonists of the farnesoid-X-receptor (FXR) signaling pathway - cell viability counter screen (AID 743221; active means well fitted cell-killing curve with a large enough effect in the repeat runs, not every such curve was filed as active; further: nearly all actives have a fitted effect of over 50% in size; further: potency means the concentration at half of the fitted maximal effect). In short, it runs like this: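 Cytotoxicity counter screen run in the FXR-bla reporter wells: HEK 293T cells exposed to compound with 50 uM (final) chenodeoxycholic acid for 16 h, 37 C, then viability measured by CellTiter-Glo luminescence after 30 min, room temperature.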

Test [16] concerns the target Peroxisome proliferator-activated receptor gamma (Homo sapiens) (UniProt P37231). Put plainly: qHTS assay to identify small molecule agonists of the peroxisome proliferator-activated receptor gamma (PPARg) signaling pathway (AID 743094; active means well fitted activation curve with a large enough effect in the signal ratio in the repeat runs, not every such curve was filed as active; the % refers to the signal ratio). In short, it runs like this:
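GeneBLAzer PPARg UAS-bla HEK293H cells were plated, rested 5 h, then exposed to compounds for 17 h at 37C. Beta-lactamase activity was read by LiveBLAzer B/G FRET substrate fluorescence after 1 h at room temperature.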

Test [17] concerns the target Vitamin D3 receptor (Homo sapiens) (UniProt P11473). The experiment in a line: qHTS assay to identify small molecule agonists of the vitamin D receptor (VDR) signaling pathway (AID 743222; calls by dose curve). An outline of the steps: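 VDR-bla cells plated 4 h at 37 C, then exposed to compounds for 16 h at 37 C. Beta-lactamase reporter activity measured by fluorescence after 2 h room-temperature loading with LiveBLAzer B/G FRET substrate.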

The target is the same in test [18]. The experiment in a line: qHTS assay to identify small molecule antagonists of the vitamin D receptor (VDR) signaling pathway (AID 743223; active means well fitted inhibition curve with a large enough effect in the signal ratio in the repeat runs, not every such curve was filed as active; the % refers to the signal ratio). An outline of the steps:
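Antagonist mode: compound added to VDR-bla cells alongside agonist 1alpha,25-dihydroxyvitamin D3 (3 nM final), incubation 16 h at 37C. Read-out is LiveBLAzer FRET fluorescence, 2 h at room temperature.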

The target in test [19] is Bile acid receptor (Homo sapiens) (UniProt Q96RI1). The experiment in a line: qHTS assay to identify small molecule agonists of the farnesoid-X-receptor (FXR) signaling pathway (AID 743220; active means well fitted activation curve with a large enough effect in the signal ratio in the repeat runs, not every such curve was filed as active; the % refers to the signal ratio). An outline of the steps: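 Beta-lactamase reporter under UAS control in GeneBLAzer FXR HEK 293T cells (5000/well) measured with LiveBLAzer FRET substrate after 2 h at room temperature. Compound exposure lasted 16 h at 37C.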
Chain of Bile acid receptor (Homo sapiens) (Q96RI1 whole entry, looked up): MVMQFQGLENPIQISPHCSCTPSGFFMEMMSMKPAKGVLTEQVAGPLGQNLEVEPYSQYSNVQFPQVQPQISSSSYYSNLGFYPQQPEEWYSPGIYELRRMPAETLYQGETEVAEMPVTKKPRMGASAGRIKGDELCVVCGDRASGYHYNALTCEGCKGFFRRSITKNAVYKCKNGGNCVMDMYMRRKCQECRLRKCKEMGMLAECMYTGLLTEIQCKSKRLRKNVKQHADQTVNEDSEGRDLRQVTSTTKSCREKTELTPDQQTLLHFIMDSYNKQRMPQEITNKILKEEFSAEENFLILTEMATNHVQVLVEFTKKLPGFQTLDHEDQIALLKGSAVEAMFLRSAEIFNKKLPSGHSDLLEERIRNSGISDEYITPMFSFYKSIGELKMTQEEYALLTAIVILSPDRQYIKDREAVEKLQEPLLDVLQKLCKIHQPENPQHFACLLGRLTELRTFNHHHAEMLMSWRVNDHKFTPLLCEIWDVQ

For test [20] the target is unchanged. Put plainly: qHTS assay to identify small molecule antagonists of the farnesoid-X-receptor (FXR) signaling pathway (AID 743217; active means well fitted inhibition curve with a large enough effect in the signal ratio in the repeat runs, not every such curve was filed as active; the % refers to the signal ratio). In short, it runs like this: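 FXR-UAS-bla HEK 293T cells (beta-lactamase reporter) given compound plus chenodeoxycholic acid (50 uM final), 16 h at 37C. LiveBLAzer B/G FRET substrate added for 2 h at room temperature; fluorescence read.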

“And” between values parts separate entries of the source, which are not always exact repeats. Identical values can stand only once. Results filed as inconclusive are left out. More than one record can exist for a structure, and the calls need not agree. The source made the active and inactive calls. Unless noted, the call rests on the fitted dose curve; in most records, active means well fitted curve in the direction sought with a large enough effect in the repeat runs; inconclusive means weak or mixed curves; inactive means no such curve, though single readings can be large; an effect the other way counts as inactive or inconclusive.

Chain of Vitamin D3 receptor (Homo sapiens) (P11473 whole entry, looked up): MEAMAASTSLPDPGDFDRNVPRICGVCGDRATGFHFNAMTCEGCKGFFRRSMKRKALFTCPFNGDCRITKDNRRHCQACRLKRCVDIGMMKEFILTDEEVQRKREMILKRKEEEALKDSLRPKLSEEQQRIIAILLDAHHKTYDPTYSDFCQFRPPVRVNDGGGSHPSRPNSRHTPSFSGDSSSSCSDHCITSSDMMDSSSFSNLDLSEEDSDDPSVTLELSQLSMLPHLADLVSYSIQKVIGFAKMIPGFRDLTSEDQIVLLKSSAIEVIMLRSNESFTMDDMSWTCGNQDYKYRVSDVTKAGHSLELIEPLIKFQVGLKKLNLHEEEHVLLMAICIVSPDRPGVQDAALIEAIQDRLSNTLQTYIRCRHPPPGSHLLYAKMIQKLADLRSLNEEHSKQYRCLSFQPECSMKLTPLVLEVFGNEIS
Chain of Peroxisome proliferator-activated receptor gamma (Homo sapiens) (P37231 whole entry, looked up): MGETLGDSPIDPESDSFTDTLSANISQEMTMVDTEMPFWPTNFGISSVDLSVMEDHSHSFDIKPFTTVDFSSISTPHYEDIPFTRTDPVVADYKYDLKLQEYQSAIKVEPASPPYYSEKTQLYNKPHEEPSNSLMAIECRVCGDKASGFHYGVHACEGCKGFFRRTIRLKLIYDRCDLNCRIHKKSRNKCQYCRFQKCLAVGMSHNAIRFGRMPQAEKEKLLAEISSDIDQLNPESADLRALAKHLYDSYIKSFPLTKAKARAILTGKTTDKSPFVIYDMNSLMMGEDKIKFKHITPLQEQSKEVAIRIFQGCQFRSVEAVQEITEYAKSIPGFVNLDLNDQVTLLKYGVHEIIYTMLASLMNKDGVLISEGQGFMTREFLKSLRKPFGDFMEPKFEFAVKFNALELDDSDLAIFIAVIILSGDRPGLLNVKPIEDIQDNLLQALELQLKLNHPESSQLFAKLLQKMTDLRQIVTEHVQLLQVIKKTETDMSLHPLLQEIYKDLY

Turning to `CCCC1CCCCN1` (stereo unspecified), the Potency entry in test [1], in test [2], in test [3], in test [4], in test [5] and in [6] was “inactive” throughout. Moreover, the Potency result in test [7], in [8], in test [9], in [10], in [12] and in test [13] was “inactive” in each case. In addition, the Potency entry in test [14] and in test [15] was “inactive” each time. In addition, in test [11], the compound was called inactive.

`CCCCCCCCn1sccc1=O`: the Potency is 12.2 µM (active) and 40.4 µM (active) in [1]; 34.7 µM (active) and 28.9 µM (active) in test [5]; 21.7 µM (active) and 25.5 µM (active) in test [7]; 1.95 µM (active) and 2.04 µM (active) in test [10]; 1.38 µM (active) and 1.82 µM (active) in [12]; 7.78 µM (active) and 5.13 µM (active) in test [14]. Besides, the Potency in [15] is 6.18 µM (active) and 4.57 µM (active). The Potency result in test [2], in test [3], in [16] and in [8] was “inactive” each time. Also, the result in test [17] was inactive.

Take `C=CC(C)(CCC=C(C)C)OC(=O)c1ccccc1N` (stereo unspecified): the Potency result in [1], in test [2], in test [3], in test [5], in [6] and in test [8] was “inactive” throughout. The Potency result in test [9], in test [12], in test [14], in test [15] and in test [18] was “inactive” throughout. The compound was classed as inactive in [17].

For the compound `O=C(CCl)CCl`, the Potency in test [1] was 15.4 µM (active); in [5], 21.9 µM (active); in test [6], 14.2 µM (active); in [7], 19.3 µM (active); in test [8] it was “inactive and 12.3 µM (active)”; in [10], “inactive and 54.9 µM (active)”. Further, the Potency entry in test [14] is “inactive and 54.9 µM (active)”. Further, the Potency result in [2], in test [3], in [12], in test [13], in test [15] and in test [18] was “inactive” throughout. Further, the result in test [11] and in test [17] was inactive.

As for `C=CCOCC1CO1` (stereo unspecified), the Potency result in test [1], in test [2], in [3], in test [4], in test [5] and in test [7] was “inactive” each time. In addition, the Potency result in [8], in test [10], in test [12], in test [14] and in test [15] was “inactive” in each case. Besides, the outcome in test [19] and in test [17] was inactive.

Turning to `CC(C)C1(C)N=C(c2ncccc2C(=O)O)NC1=O` (stereo unspecified), the Potency result in test [1], in [2], in [3], in test [4], in test [5] and in test [6] was “inactive” each time. Further, the Potency entry in test [7], in test [8], in [9], in test [10], in [12] and in test [13] was “inactive” throughout. The Potency result in test [20], in test [14], in test [15] and in test [18] was “inactive” in each case. In addition, the compound was called inactive in [11], in [19] and in [17].

For `N#CC(C#N)=Cc1ccc(O)c(O)c1`, the Potency result in [1], in test [2], in test [3], in test [16], in test [4] and in test [7] was “inactive” each time. Besides, the Potency result in test [10], in test [12], in test [13], in [14], in [15] and in test [18] was “inactive” throughout. For the same compound, in test [11], the compound was called inactive.

Regarding `Clc1ccc(Cl)c(Cl)c1`, the Potency entry in test [1], in test [2], in test [3], in test [5], in [7] and in [8] was “inactive” each time. Also, the Potency entry in test [12], in [14] and in test [18] was “inactive” throughout. For the same compound, the compound was classed as inactive in test [17].

Turning to `OCCSSCCO`, the Potency entry in test [1], in [2], in test [3], in [16], in test [5] and in [7] was “inactive” each time. For the same compound, the Potency entry in [8], in test [9], in [10], in [12], in test [13] and in test [20] was “inactive” throughout. Moreover, the Potency result in test [14] and in [15] was “inactive” each time. The compound was classed as inactive in [11], in test [19] and in test [17].
